Bioassay records from PubChem.
RXFP1 ag = activates the human relaxin receptor RXFP1 | Q9HBX9 | hit rate 0.3% among 370,000 | Potency, µM (doses to about 57.5 µM), without a hit: top-dose activation, hits mostly activators | AID 2676 | HEK293T-RXFP1 cAMP TR-FRET, 30 min; response scale: percent of porcine relaxin response, buffer zero; also: potency is read from the fitted curve at half-maximal effect; % is scaled to controls: 0 for no effect and ±100 for the full control effect; nearly all actives have a fitted effect of over 60% in size
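HEK293T cells stably expressing RXFP1 were pretreated with the PDE4 inhibitor Ro 20174, exposed to compounds for 30 min at 37C, lysed, and cAMP was read by TR-FRET. Data normalized to buffer (basal) and 29 nM porcine relaxin (100%).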
gsp antag = gsp mutant antagonism; gsp-mutant cells, cAMP HTRF, 30 min; Potency, µM (titrated, usually from 76.9 µM), for inactives: at the top dose activity change, negative = inhibition, actives largely listed as inhibitors; hit rate 0.4% among 340,000; AID 624288; calls by dose curve; cell line not stated here;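 also: intracellular cAMP measured with PDE inhibitor Ro 20-1724 present during compound exposure; potency is read from the fitted curve at half-maximal effect; % is scaled to controls: 0 for no effect and ±100 for the full control effect; nearly all actives have a fitted effect of over 65% in size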
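Cells, 2000/well, grown 16–24 h in DMEM 10% FBS with 0.5 mg/ml G418, then compounds plus […] (300 uM addition stock), 30 min at 37C. cAMP read by HTRF (cAMP-d2 and anti-cAMP antibody-K in lysis buffer) after 30 min RT.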
gsp ag = activates gsp, the McCune-Albright syndrome mutation; gsp mutant cells, cAMP HTRF, 30 min; Potency, µM (series often up to 76.9 µM), for inactives: at the highest dose activation (cAMP increase), most hits filed as activators; hit rate 0.13% among 340,000; active = well fitted activation curve with a large enough effect; inconclusive = small, poorly fitted or top-dose-only effect, or another doubt; inactive = no such curve, though single readings can be large or run the other way; cell line not stated here;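 also: phosphodiesterase inhibitor Ro 20-1724 added with compounds to block cAMP breakdown; potency is read from the fitted curve at half-maximal effect; nearly all actives have a fitted effect of over 60% in size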
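Cells stably selected in G418 were plated at 2000/well, grown 16-24 hr, then given compounds in DMSO with the PDE inhibitor […] (300 uM solution added) for 30 min at 37C; cAMP was read by HTRF.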
RXFP1 antag = blocks the human relaxin receptor RXFP1; Q9HBX9; HEK293-RXFP1, relaxin-stimulated cAMP HTRF, 30 min; active compounds read low; activity change, negative = inhibition, % at 57.5 µM; hit rate 0.59% among 350,000;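 active = activity change of -60% or lower, but not beyond a set lower limit; inconclusive = change between -60% and -40%, or beyond the set limit; inactive = change above -40%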; also: % is scaled to controls: 0 for no effect and ±100 for the full control effect
PTHR1 agonist = activates the human parathyroid hormone receptor PTHR1. Q03431. HEK293 GP2 PTHR1 cells, GloSensor cAMP luminescence, 1 h. Potency, µM (doses to about 115 µM), for the others: at the highest dose activation, usual class: activators. hit rate 0.075% among 410,000. AID 743266; also: potency is read from the fitted curve at half-maximal effect; nearly all actives have a fitted effect of over 55% in size
Target sequence (Q03431 whole entry, looked up): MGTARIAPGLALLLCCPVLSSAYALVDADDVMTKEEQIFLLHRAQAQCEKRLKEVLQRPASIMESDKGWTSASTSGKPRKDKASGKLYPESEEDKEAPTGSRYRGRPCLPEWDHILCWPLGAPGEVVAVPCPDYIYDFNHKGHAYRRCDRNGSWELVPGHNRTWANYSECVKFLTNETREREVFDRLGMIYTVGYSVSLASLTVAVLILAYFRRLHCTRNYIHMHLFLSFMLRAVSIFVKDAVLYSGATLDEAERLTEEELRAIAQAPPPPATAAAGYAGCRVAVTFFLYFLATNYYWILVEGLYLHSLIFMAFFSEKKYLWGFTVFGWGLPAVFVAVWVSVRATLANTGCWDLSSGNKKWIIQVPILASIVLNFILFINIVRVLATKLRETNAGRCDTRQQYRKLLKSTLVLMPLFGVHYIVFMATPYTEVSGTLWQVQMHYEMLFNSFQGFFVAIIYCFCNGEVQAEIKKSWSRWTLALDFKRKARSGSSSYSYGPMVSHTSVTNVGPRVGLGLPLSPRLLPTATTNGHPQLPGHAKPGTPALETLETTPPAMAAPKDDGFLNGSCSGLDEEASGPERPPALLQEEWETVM
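HEK-293-derived GP2 cells expressing PTHR1 and a GloSensor cAMP reporter, 3,000/well, plated overnight, given luciferin plus IBMX (each 0.5 mM as added) for 1 h at 37 °C, then compound for 1 h at 37 °C. Luminescence was read after 15 min at room temperature.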
An asterisk follows results filed as active; i = inactive; u = inconclusive; x = not tested or not shown; [ ] = dose if it differs, or a comment. Rows were chosen to be rich in hits. Some 1% of all compounds tested hit in one or more screens of this group. Unless noted, calls follow the shape of the dose curve; as a rule, active = well fitted curve in the direction sought with a large enough effect; inconclusive = small, poorly fitted or top-dose-only effect, or another doubt; inactive = no such curve, though single readings can be large; an effect the other way counts as inactive or inconclusive.

SMILES	RXFP1 ag	gsp antag	gsp ag	RXFP1 antag	PTHR1 agonist
COc1cccc(C(=O)Nc2ccc(C(F)(F)F)n(C)c2=O)c1	-0.1%	1.2%	10.7%	-8.9	-23.8%
CCCN(C(=O)c1noc2c1COc1ccc(C)cc1-2)c1ccc(Cl)c(Cl)c1	4.0%	x	x	x	-0.4%
COc1cc(/C=C2\SC(=Nc3ccccc3)N(CCc3c[nH]c4ccccc34)C2=O)ccc1OC(C)C(=O)O (centres undefined)	-2.5%	35.5µM*	8.3%[15.4 µM]	-16.6	-17.5%
Cc1cc(/C=N/NC(N)=S)c(C)n1-c1ccc(Cl)c(Cl)c1	3.0%	16.9%	-2.1%[15.4 µM]	-105.0*	-9.0%
OC[C@@H](O)[C@H](O)[C@H](O)[C@@H](O)CO	x	x	x	-20.2	x
CC(/C=N/NC(=O)c1cc(-c2ccc(C)o2)[nH]n1)=C\c1ccccc1	1.3%	1.8%	6.0%	-16.2	-12.4%
O=C(Nc1ccc(Nc2ccccc2)cc1)c1ccc(Cl)c([N+](=O)[O-])c1	-1.1%	u	-33.9%	-11.6	-36.1%
C[C@@H]1CN(CCCn2c3ccccc3c3ccccc32)C[C@H](C)N1	3.0%	x	x	-96.7*	x
Cc1cccc(NC(=O)CN2CCN(C(=O)c3ccc(-c4nc5ccccc5s4)o3)CC2)c1C	0.0%	u	-12.5%[15.4 µM]	-32.5	-94.4%
COC(=O)[C@H](CC(C)C)NC(=O)c1cc2c(cn1)[nH]c1ccccc12	0.4%	7.94µM*	u	-6.5	u
CCc1ccc(NC(=O)Cn2ccn(-c3ccc(C)c(C)c3)c(=O)c2=O)cc1	4.5%	x	x	-13.1	i
Cc1ccc(C(C)C)c(OCC(O)CN2CCc3ccccc3C2)c1 (centres undefined)	1.2%	-10.5%	-0.9%	-80.5*	i
COc1ccc(NC(=O)N2CCC(c3ccccc3)C2)c(OC)c1 (centres undefined)	-0.1%	50.1µM*	-2.3%	x	-19.4%
CC(=O)Nc1ccc(S(=O)(=O)N2CCC(C(=O)N[C@@H](C)C(=O)NC3CCCC3)CC2)cc1	2.4%	50.1µM*	-38.4%	-1.3	-11.7%
Cc1ccc(NC(=O)Cn2c(=O)n(-c3ccc(Cl)c(Cl)c3)c(=O)c3c(C)c(C)sc32)c(C)c1	-0.5%	x	x	6.7	i
COc1ccc(S(=O)(=O)N2CCN(CC(=O)c3[nH]c(C)c(C(C)=O)c3C)CC2)cc1OC	2.7%	u	1.9%	0.9	-1.7%
COc1cc(-c2cc(OC)c3c(C)oc(C)c3c(=O)c2)ccc1OC(=O)c1ccccc1F	1.3%	x	x	-68.4*	i
O=[N+]([O-])c1ccc(-c2cnc(SCc3ccccc3Cl)[nH]2)cc1	-0.8%	-9.7%	-4.2%	-7.5	-22.9%[57.5 µM]
COc1cc(NC(=O)CCc2c(C)nc3c(-c4ccc(F)cc4)c(C)nn3c2C)cc(OC)c1OC	-0.3%	x	x	x	i
COC(=O)c1ccc(/C=C2/SC(=S)N(CCC(=O)N3CCOCC3)C2=O)cc1	3.2%	50.1µM*	-25.5%	-17.1	i
COc1ccc(N(CC(=O)N/N=C/c2cc(OC)ccc2OC)S(=O)(=O)c2ccccc2)cc1	-0.2%	-11.8%	-1.7%	-1.2	i
COCCN1C(=O)/C(=C/c2ccc(Oc3ccc([N+](=O)[O-])cn3)c(OC)c2)SC1=Nc1ccccc1	0.8%	-1.5%	-22.9%	9.5	i
COc1c(F)c(F)c(C(=O)Nc2ccc3oc(-c4ccncc4)nc3c2)c(F)c1F	-9.6%	28.2µM*	-19.8%	-8.2	i
O=C(NCCc1ccccc1)c1nc2c(nnn2Cc2ccccc2Cl)c(=O)[nH]1	0.2%	39.8µM*	14.1%	-13.1	i
CC(Nc1ccc(-c2nc(-c3ccccn3)no2)cc1[N+](=O)[O-])c1ccccc1 (centres undefined)	-1.3%	x	x	x	i
SMILES	RXFP1 ag	gsp antag	gsp ag	RXFP1 antag	PTHR1 agonist
CCC(C)n1nccc1NC(=O)C(C)OC(=O)c1cc2ccccc2[nH]1 (centres undefined)	0.4%	-13.2%	-5.1%	-14.1	-31.3%
O=C(NCc1ccco1)c1c[nH]c2ccc(S(=O)(=O)Nc3ccc(F)cc3F)cc2c1=O	-2.3%	x	x	3.3	11.7%
CC[n+]1c(/C=C/Nc2ccccc2)sc2ccccc21	-0.1%	44.7µM*	10.2%	-7.2	-86.7%
Cc1sc(N(C(=O)CCc2ccccc2)c2ccc(C(=O)O)cc2)nc1-c1ccccc1	1.8%	-35.3%	-6.9%	2.2	-37.1%
CCC(=O)Oc1ccc2c(c1)CC[C@@H]1[C@@H]2CC[C@@]2(C)[C@H]1C[C@@H](OC(=O)CC)[C@@H]2OC(=O)CC	x	x	x	-20.5	x
CCCCC(=O)C1=C(N2CCCC2)CC(C)(C)CC1=O	x	3.4%	12.7%[15.4 µM]	-62.0*	i
O=C(NCc1ccc(Cl)cc1)C(=O)NCC(c1cccnc1)N1CCN(c2ccccc2)CC1 (centres undefined)	1.8%	x	x	-2.5	-24.4%
COC(=O)c1ccc(O)cc1	5.9%	5.9%	-9.0%[15.4 µM]	2.3	i
CCn1c(SCCN2CCOCC2)nc2c1c(=O)n(C)c(=O)n2C	u	0.4%	28.9%[15.4 µM]	5.6	i
Cc1ccc(C(=O)N/C(=C\c2ccc(-c3ccc(Br)cc3)o2)C(=O)NCCCN(C)C)cc1	2.3%	4.4%	u	-60.8*	i
COc1cccc2c1C(=O)c1c(O)c3c(c(O)c1C2=O)C[C@@](O)(C(=O)CO)C[C@@H]3O[C@H]1C[C@H](N)[C@H](O[C@@H]2CCCCO2)[C@H](C)O1	x	x	x	-19.9	x
O=C(CN1C(=O)/C(=C\c2cccc(Br)c2)Oc2ccccc21)NCCCN1CCOCC1	4.8%	8.5%	14.8%	0.8	i
CCCC[C@]12Cc3cc(OC)c(OC)cc3C(O1)c1c(cc(-c3ccccc3)oc1=O)O2	2.1%[11.5 µM]	x	x	x	x
c1ccc(COc2ccc(OCCCNC3CCCC3)cc2)cc1	1.1%	17.8%	27.6%	-86.1*	-15.0%
CCOc1ccc2nc(Cl)c(C3CC(c4ccco4)=NN3S(C)(=O)=O)cc2c1 (centres undefined)	8.6%	-12.4%	-1.0%[15.4 µM]	-70.6*	-8.7%
COc1cccc(CNC(=O)c2oc3c(c2C)-c2nn(Cc4cccc(Cl)c4)cc2CC3)c1	0.0%	x	x	-117.7*	-50.4%
Cc1cc(C)n2c(SCC(=O)Nc3cc(C)on3)nnc2n1	26.6%	9.6%	22.4µM*	-0.9	i
CC(O)CNC(=O)C(=O)Nc1c2c(nn1-c1ccc(Cl)cc1)CSC2 (centres undefined)	2.0%	x	x	-8.1	i
O=C(Nc1ncccn1)c1ccc(Cl)c([N+](=O)[O-])c1	1.4%	-11.2%	24.9%	-2.5	50.1µM*
CCC1=C(OC(=O)N(CC)CC)N2C(=O)OC(=NCCc3c[nH]c4ccccc34)[C@]2(Cc2ccccc2)[C@H]2C1=CC[C@H]1C(=O)N(CC(=O)OC)C(=O)[C@H]12	0.4%	u	7.4%	x	-22.8%
Cc1cccc(NC(=O)C(=O)NCC(c2ccc3c(c2)OCO3)N2CCN(c3ccccc3)CC2)c1 (centres undefined)	0.9%	x	x	-13.4	-19.3%
CSc1ccc(CN2CCN(C(=O)CC(C)C)CC2)cc1	2.6%	4.1%	-18.6%	-63.3*	-22.3%
CCOc1ccc(CCNc2ncnc3onc(C)c23)cc1OCC	-0.2%	x	x	6.5	-41.3%
